Experimental findings from PubChem BioAssay AID743130 (Broad Institute, 2013) are described below.

Several values for one entry are separate records, joined by “and”; a condition that tells them apart may be missing. Identical values can stand only once. Activity calls are given as the source filed them.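 How the source made its calls: active means fitted curve rises past 20% activation at a concentration no higher than the top valid tested dose; inactive means activity opposite to the expected signal increase, and the rest.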

The assay can be described thus: cell wall integrity pathway activation in yeast – S. cerevisiae reporter strain, C. neoformans project, dry powder, dose response (AID 743130). Conditions: S. cerevisiae Rlm1-lacZ reporter, luminescence, 4 h, stronger effect = higher value; at 35 µM unless noted.
As for `Cc1ccc2c(c1)[nH]c(=S)n2CCOc1ccccc1`, the maximal activation is 1.98% (inactive).
With `COC(=O)C1=C(C)N(Cc2ccc(Br)cc2)C(=S)NC1c1ccc(OC)cc1` (centres undefined), the maximal activation was 5.5% [at 0.26 µM] (inactive).
The result for `Cc1ccc(OCCn2cnc3ccccc32)cc1` reads -5.3% [at 4.2 µM] (inactive).
The value for `CCOc1ccc(OCCn2c(=S)[nH]c3ccccc32)cc1` was -9.4% [at 0.26 µM] (inactive); that for `Cc1ccc(OCCn2c(=S)[nH]c3ccccc32)cc1` was -4.62% (inactive).
In the case of `CCOC(=O)c1c(NC(=O)CN2CCN(C)CC2)sc(C)c1-c1ccc(C)cc1`, the maximal activation was 5.75% (inactive).
Turning to `S=c1[nH]c2cccc(Cl)c2n1CCOc1ccccc1`, the maximal activation is -2.44% (inactive).
The value for `COC(=O)C1=C(C)N(Cc2ccc(Cl)cc2)C(=S)NC1c1ccc(Br)cc1` (centres undefined) was 9% [at 2.1 µM] (inactive).
The result for `CCOC(=O)c1c(-c2ccc(C(C)(C)C)cc2)csc1NC(=O)CN1CCN(C)CC1` reads 6.67% [at 16 µM] (inactive).
Turning to `Cc1ccccc1OCCn1c(=S)[nH]c2ccccc21`, the maximal activation is -3.77% [at 1 µM] (inactive).
On to `S=c1[nH]c2ccccc2n1CCOc1ccc(Cl)cc1`, for which the maximal activation was 3.89% [at 8 µM] (inactive).
The result for `Cc1cccc(OCCn2c(=S)[nH]c3cc(C(F)(F)F)ccc32)c1` reads -9% [at 16 µM] (inactive); that for `COC(=O)C1=C(C)N(Cc2ccccc2)C(=S)NC1c1ccc(Br)cc1` (centres undefined), 6.99% [at 8 µM] (inactive).
The result for `O=c1[nH]c2ccccc2n1CCOc1ccccc1` reads 6.24% [at 2.1 µM] (inactive) and 3.18% [at 2.1 µM] (inactive).
The value for `Fc1ccccc1OCCn1c(=S)[nH]c2ccccc21` was -3.96% (inactive).
`CCOC(=O)c1c(-c2ccc(F)cc2)csc1NC(=O)CN1CCN(C)CC1`: the maximal activation was 8.68% [at 16 µM] (inactive).
The result for `Fc1cccc2c1[nH]c(=S)n2CCOc1ccccc1` reads -3.67% [at 8 µM] (inactive); that for `S=c1[nH]c2ccccc2n1CCOc1ccccc1`, 3.85% [at 4.2 µM] (inactive); that for `CCOC(=O)c1c(-c2ccc(-c3ccccc3)cc2)csc1NC(=O)CNCCN(C)C`, -12.6% (inactive).
The result for `Cc1ccc(C(C)C)c(OCCn2c(=S)[nH]c3ccccc32)c1` reads -8.35% [at 0.5 µM] (inactive); that for `Cc1ccc(OCCn2c(C)nc3ccccc32)cc1`, 1.77% (inactive).
The result for `COC(=O)C1=C(C)N(Cc2ccc(F)cc2)C(=S)NC1c1cccc(F)c1` (centres undefined) reads 3.69% (inactive); that for `CCOC(=O)c1c(-c2ccc(OC)cc2)csc1NC(=O)CN(C)CC(=O)N(C)C`, -2.31% [at 4.2 µM] (inactive).
On to `CCOC(=O)c1c(-c2ccc(F)cc2)csc1NC(=O)CN1CCN(CC)CC1`, for which the maximal activation is 7.91% [at 1 µM] (inactive).
In the case of `c1ccc(OCCn2cnc3ccccc32)cc1`, the maximal activation was -5.78% [at 1 µM] (inactive).
The result for `Cc1ccc(OCCn2c(SCCO)nc3ccccc32)c(C(C)C)c1` reads -2.9% [at 2.1 µM] (inactive); that for `CCOC(=O)c1c(NC(=O)CNCCN(C)C)sc(C)c1-c1ccccc1`, -3% [at 2.1 µM] (inactive); that for `CCOC(=O)c1c(-c2ccc(C(C)(C)C)cc2)csc1NC(=O)CN1CCN(CC)CC1`, 2.55% [at 8 µM] (inactive).
The value for `COC(=O)C1=C(C)N(Cc2ccc(Br)cc2)C(=S)NC1c1ccc(F)cc1` (centres undefined) was 9.62% [at 16 µM] (inactive).
